MITF act = increases MITF-driven TRPM1 promoter luciferase signal; SK-MEL-5 TRPM1-promoter luciferase, 24 h; % of positive control, neutral wells = 0; activation, % at 12.5 µM; 300,000 compounds, 0.75% hits;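 active means mean activation of at least 80% with every replicate also reaching 80%; inconclusive means mean reaches 80% but some replicate falls short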;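 further: 0% = neutral control wells and 100% = parthenolide positive control wells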
Rtt109 Vps75 = inhibitors of Candida albicans Rtt109/Vps75 histone acetyltransferase. Q5AAJ8. purified Rtt109/Vps75, ThioGlo CoA-SH fluorescence, 4 h. inhibition, % at 34.9 µM. 330,000 compounds, 0.16% hits;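 active means inhibition of at least 50% in every replicate; inconclusive means best replicate reaches 50% inhibition but some replicates fall short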
Target sequence (Q5AAJ8 whole entry, looked up): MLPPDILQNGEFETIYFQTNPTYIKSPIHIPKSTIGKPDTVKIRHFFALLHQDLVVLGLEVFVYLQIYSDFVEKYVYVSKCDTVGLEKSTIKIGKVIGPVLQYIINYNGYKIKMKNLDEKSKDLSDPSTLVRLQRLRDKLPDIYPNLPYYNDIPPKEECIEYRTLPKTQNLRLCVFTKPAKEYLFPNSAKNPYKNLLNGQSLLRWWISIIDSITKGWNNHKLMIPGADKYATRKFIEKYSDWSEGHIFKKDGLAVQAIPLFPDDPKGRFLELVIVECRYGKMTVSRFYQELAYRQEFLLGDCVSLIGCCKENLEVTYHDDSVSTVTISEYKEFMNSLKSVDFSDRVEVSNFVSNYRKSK
esBAF inh = SWI/SNF esBAF complex inhibition; mouse ES cells, Bmi1-luciferase knock-in reporter, 24 h; 100% = twice the neutral-well signal; 350,000 compounds, 2% hits; reporter increase, % at 12.5 µM; in the data active means activation above about 40%; inconclusive means no clear call, values can overlap the other calls;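 further: 0% = median of the plate's neutral control wells and 100% = double that signal; a rise in the Bmi1 reporter signal indicates esBAF inhibition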
C2C12 statin = protects C2C12 myotubes from simvastatin toxicity | ATP luminescence, 48 h; scaled: DMSO 0, geranylgeraniol control 100 | rescue of ATP level, % at 7.49 µM | 330,000 compounds, 0.78% hits;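 active means mean ATP rescue above about 67%, or every replicate alone reaching that limit, limit read from the data, passing the limit was not always enough; inconclusive means no clear call, values can overlap the other calls; inactive means mean under the limit and some replicate under it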;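 further: myotubes were challenged with 10 µM simvastatin during compound exposure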
Wnt bcat act = activates Wnt/beta-catenin signaling in a reporter cell assay | 300,000 compounds, 1.2% hits | activation, % at 9.35 µM | activator, plate reader | AID 743398; in the data active means activation above about 30%, passing the limit was not always enough; inconclusive means no clear call, values can overlap the other calls;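 further: 0% = neutral control wells and 100% = positive control wells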
Active calls of the source: *. Sampled rows, rich in hits. Any-hit rate of the full collection: about 3.1%.

For COc1ccc(OC)c2sc(N(CCCN(C)C)C(=O)CCS(=O)(=O)c3ccccc3)nc12 the results were MITF act -20, Rtt109 Vps75 83* and Wnt bcat act -10.
Screening Cc1ccc(S(=O)(=O)N[C@@H]2C=C[C@H](CC(=O)NC3CCCCC3)O[C@@H]2CO)cc1 returned esBAF inh 6 and C2C12 statin 3.
`COC(=O)c1ccc(CSc2nc(N3CCOCC3)c3c(c2C#N)CC(C)(C)OC3)o1` gave Rtt109 Vps75 3, esBAF inh 9 and C2C12 statin 81*.
`Cc1ccc(S(=O)(=O)N(C)C[C@H]2OCCCC[C@H](C)Oc3ccc(NC(=O)NC(C)C)cc3C(=O)N([C@@H](C)CO)C[C@@H]2C)cc1` gave esBAF inh 4.
For COCC(=O)Nc1ccc2c(c1)OC[C@H](C)N(C(=O)Cc1ccccn1)C[C@H](C)[C@H](OC)CN(C)C2=O the results were esBAF inh -1 and C2C12 statin 10.
For Cc1ccc(C(=O)NN=Cc2ccc3c(c2)OCO3)cc1 the results were MITF act 45, Rtt109 Vps75 4, esBAF inh 48*, C2C12 statin -11 and Wnt bcat act 9.
CC(C)CNC(=O)COCc1cc(-c2ccc3c(c2)OCO3)on1 was read as MITF act 33, Rtt109 Vps75 2, esBAF inh 21, C2C12 statin 1 and Wnt bcat act 1.
`Cc1[nH]c2ccccc2c1C(=O)/C=C\c1ccccc1Cl` gave MITF act 19 and Rtt109 Vps75 12.
`Cc1cc(NC(=O)c2sc(Nc3ccc(F)cc3)nc2N)no1` gave MITF act 31, Rtt109 Vps75 5, esBAF inh 37, C2C12 statin -21 and Wnt bcat act 3.
O=C(CCSc1ccc(Cl)cc1)N1CCCCCC1 was read as MITF act 74, Rtt109 Vps75 -7, esBAF inh 86* and C2C12 statin 3.
`Cc1ccccc1S(=O)(=O)N(C)C[C@H]1OCc2ccccc2-c2c(n(C)c3ccccc23)C(=O)N([C@@H](C)CO)C[C@H]1C` gave esBAF inh -1 and C2C12 statin 20.
CNC(=O)c1ccc(-c2ccc(F)cc2)s1 was read as MITF act 55, Rtt109 Vps75 -4, esBAF inh 15 and C2C12 statin 69*.
For CSCC(=O)Nc1nc(-c2ccc3c(c2)OCCO3)cs1 the results were MITF act 44, Rtt109 Vps75 7 and Wnt bcat act 13.
Screening O=C(Oc1ccc(Cl)cc1)N1CCOCC1 returned MITF act 1, Rtt109 Vps75 7, esBAF inh 16, C2C12 statin -12 and Wnt bcat act 0.
O=C(C[C@H]1CC[C@@H]2[C@H](COC[C@@H](O)CN2Cc2ccc(Oc3ccccc3)cc2)O1)N1CCCCC1 was read as esBAF inh -3 and C2C12 statin 71*.
`CC=Cc1ccc2n(c1=O)C[C@H]1[C@H](CO)[C@@H](C(=O)NCC3CC3)[C@@H]2N1S(=O)(=O)c1cn(C)cn1` (mixture of isomers) gave esBAF inh 3 and C2C12 statin -10.
Screening Cc1cccc(N(C(=O)Nc2ccccc2)C2=NCC(C)S2)c1 (stereo not given) returned MITF act 24, Rtt109 Vps75 4, esBAF inh 17, C2C12 statin 13 and Wnt bcat act 4.
Screening C[C@@H](NC(=O)[C@@H]1[C@@H](CO)[C@@H]2Cn3c(cccc3=O)[C@@H]2N1Cc1cccnc1)c1ccccc1 returned esBAF inh 0 and C2C12 statin -8.
`C[C@@H]1CN([C@@H](C)CO)C(=O)Cc2cc(NS(=O)(=O)c3ccccc3)ccc2O[C@H]1CN(C)Cc1ccc(Cl)c(Cl)c1` gave esBAF inh -3 and C2C12 statin -34.
`CC(C)C(NC(=O)C1CCCCC1)C(=O)Nc1ccncc1` (stereo not given) gave MITF act -3, Rtt109 Vps75 -7, esBAF inh -2, C2C12 statin 124* and Wnt bcat act -2.
CCOc1ccc(N/C=C/C(=O)c2ccc(C)cc2)c([N+](=O)[O-])c1 was read as MITF act 88* and Rtt109 Vps75 4.
`O=C(c1cc(-c2ccc(F)cc2)on1)N1CCCCCC1` gave MITF act 138*, Rtt109 Vps75 -7, esBAF inh 22, C2C12 statin 53 and Wnt bcat act -4.
Cc1cccnc1NC(=S)Nc1ccc(Br)cc1Cl was read as MITF act 58, esBAF inh 55*, C2C12 statin 14 and Wnt bcat act 11.
CCOC(=O)C1=C(C)N=C2SC(C)C(=O)N2C1c1ccc(C(=O)OC)cc1 (stereo not given) was read as MITF act 6, Rtt109 Vps75 3, esBAF inh 2, C2C12 statin 91* and Wnt bcat act 0.
For COc1ccccc1-c1cnc2c(c1)C(=O)N([C@H](C)CO)C[C@H](C)[C@H](CN(C)CC1CC1)O2 the results were C2C12 statin 27.
For Clc1cccc(-c2cc3nc(NCCOc4ccccc4)ccn3n2)c1 the results were esBAF inh 57*, C2C12 statin 3 and Wnt bcat act 11.
COc1cccc(NC(=O)Nc2ccccc2Br)c1 was read as MITF act 72, esBAF inh 59*, C2C12 statin -1 and Wnt bcat act 23.
For CCNC(=O)[C@H]1[C@H](CO)[C@H]2Cn3c(ccc(C4=CCCC4)c3=O)[C@@H]1N2Cc1ccccc1 the results were esBAF inh 3 and C2C12 statin 0.
For Cc1nc(-c2ccccc2)nc2[nH]c(C(C)C)cc(=O)c12 the results were MITF act 5, Rtt109 Vps75 4, esBAF inh -5, C2C12 statin -8 and Wnt bcat act 68*.
For O=C(CSc1ccc(Cl)cc1)N1CCN(c2c(Cl)cccc2[N+](=O)[O-])CC1 the results were MITF act 75, Rtt109 Vps75 -4, esBAF inh inconclusive and C2C12 statin 67*.
For c1cncc(Nc2nc(-c3cccnc3)cs2)c1 the results were MITF act 22 and Rtt109 Vps75 2.
Screening CC1=C(C(=O)OC2CCCC2)C(c2ccc(C)o2)C2=C(CC(c3cccs3)CC2=O)N1 (stereo not given) returned MITF act -21, Rtt109 Vps75 4, esBAF inh -9, C2C12 statin 102* and Wnt bcat act -9.
`CC1CCCN(C(=O)c2cc3c(=O)n4ccccc4nc3s2)C1` (stereo not given) gave MITF act 22, Rtt109 Vps75 -143, esBAF inh 62*, C2C12 statin 8 and Wnt bcat act 12.
For CN(C)c1ccc(NC(=S)N2CCN(c3ncc(C(F)(F)F)cc3Cl)CC2)cc1 the results were MITF act 2, Rtt109 Vps75 -4 and Wnt bcat act 52*.
For C[C@@H]1CN([C@H](C)CO)C(=O)c2cc(NC(=O)C3CCCCC3)ccc2O[C@@H](C)CCCCO[C@@H]1CN(C)C(=O)c1ccncc1 the results were esBAF inh 1 and C2C12 statin 15.
For C/C(N)=C(/C#N)C(=O)CSc1nnc(Nc2ccccc2)s1 the results were MITF act 54, Rtt109 Vps75 1 and Wnt bcat act 39*.
For O=C(Nc1ccc(SC(F)F)cc1)c1ccc2c(=O)n3c(nc2c1)CCC3 the results were MITF act 42, Rtt109 Vps75 -4, esBAF inh 87*, C2C12 statin -67 and Wnt bcat act 20.

High-throughput results: PubChem BioAssay, Broad Institute
